Screening data (PubChem BioAssay)
Sm TGR inh – inhibitors of Schistosoma mansoni thioredoxin glutathione reductase; purified TGR, DTNB reduction, TNB absorbance 405 nm; AID 485364; Potency, µM (titrated, usually from 114 µM), for the others: at the top dose activity change, negative = inhibition, most hits filed as inhibitors; Q962Y6; 3% of 360,000 active; note: potency is the fitted concentration of half-maximal effect; nearly all actives have a fitted effect of over 60% in size
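First, TGR (20 nM dispensed) and NADPH were mixed with compound. Second, a 15 min room-temperature incubation followed. Third, further NADPH and then DTNB were added to start the reaction. Finally, TNB absorbance was monitored kinetically.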
Vaccinia mCherry – vaccinia inhibition (mCherry reporter); Vaccinia virus mCherry reporter infection, fluorescence; Potency, µM (series often up to 36.5 µM), without a hit: top-dose activity change, negative = inhibition, actives largely listed as inhibitors; 0.63% of 310,000 active; AID 720579; calls by dose curve; tested in A549 cells; note: potency is the fitted concentration of half-maximal effect; nearly all actives have a fitted effect of over 35% in size
HCV inhibitor – inhibitors of hepatitis C virus infection. 3.4% of 340,000 active. Huh7.5.1 HCVcc-Cre infection, luciferase reporter, 44 h. Potency, µM (series often up to 41.8 µM), without a hit: at the highest dose activity change, negative = inhibition, hits mostly inhibitors. AID 651820; note: potency is the fitted concentration of half-maximal effect
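A cell-based infection assay in which seeded cells (1,000 per well) receive test compound after 4 h, are inoculated with HCVcc-Cre at approximately 0.5 moi, and are incubated 44 h before luminescence detection.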
HCMV antiviral – inhibitors of human cytomegalovirus; HFF cells, HCMV-luciferase reporter, 72 h; stronger effect = lower value; activity change, negative = inhibition, % at 57.5 µM; 4.5% of 410,000 active; in the data active = activity change below about -60%; inconclusive = no clear call, values can overlap the other calls; inactive = above about -39%
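HFF cells seeded 16 h at 37C, treated with compounds, infected with luciferase-reporter HCMV at MOI 1 PFU/cell; luciferase read at 72 h post infection, normalized to buffer-only and Salinomycin controls.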
FMDV antiviral – foot and mouth disease virus antiviral activity; Potency, µM (doses to about 57.9 µM), for inactives: at the top dose activity change, negative = inhibition, hits mostly inhibitors; 1.2% of 410,000 active; FMDV antiviral cell-based qHTS; calls by dose curve; tested in HEK293T cells; note: read-out not given here; potency is the fitted concentration of half-maximal effect; nearly all actives have a fitted effect of over 45% in size
Vaccinia Venus – inhibitors of vaccinia virus (Venus reporter); 0.46% of 330,000 active; Potency, µM (top dose mostly 36.5 µM), without a hit: at the highest dose activity change, negative = inhibition, actives largely listed as inhibitors; AID 720580; Vaccinia virus Venus reporter expression, fluorescence; calls by dose curve; tested in A549 cells; note: potency is the fitted concentration of half-maximal effect; nearly all actives have a fitted effect of over 30% in size
Numbers without * were called inactive; i = inactive; ? = inconclusive; nt = no result given. A selection: hits, their analogues and other compounds. The true share with any hit is near 9.3%. Unless noted, calls come from the whole dose curve; as a rule, active = well fitted curve in the direction sought with a large enough effect; inconclusive = small, poorly fitted or top-dose-only effect, or another doubt; inactive = no such curve, though single readings can be large; an effect the other way counts as inactive or inconclusive. % is set by controls: 0 for no effect and ±100 for the full control effect.

SMILES	Sm TGR inh	Vaccinia mCherry	HCV inhibitor	HCMV antiviral	FMDV antiviral	Vaccinia Venus
Cc1ccc(-c2csc(N3CCC(NS(=O)(=O)c4ccc5c(c4)OCCO5)CC3)n2)cc1	10%	?	10µM*	-85*	?	8.9µM*
O=C(NCc1ccc(F)c(F)c1)c1ccc(-c2ccc(F)c(F)c2)c2ccoc12	nt	-28%	nt	-8	-21%	-20%
O=C(NC(=S)Nc1ccc(S(=O)(=O)Nc2nccs2)cc1)c1ccc(F)c(F)c1	?	-15%	1%	13	86%	-1%
CCOC(=O)c1sc(NC(=O)CN(CC(C)C)CC(C)C)c(C(=O)OCC)c1C	-1%	nt	-5%	-95*	6%	nt
CCC/C(=N/NC(=O)c1nnn(-c2nonc2N)c1CN1CCCCC1)c1ccccc1	nt	74%	10%	-37	-17%	86%
Cc1ccc(S(=O)(=O)c2nc(-c3ccccc3)oc2N2CCCC2)cc1	2µM*	nt	6%	-35	-7%	nt
CN(C)/C=C1/C(=O)NC(=O)N(CCNc2ncc(C(F)(F)F)cc2Cl)C1=O	11µM*	12%	6%	-7	?	8%
COc1cccc(NC(=O)CN(C)C(=O)c2cccc(S(=O)(=O)N3CCN(c4ccccc4)CC3)c2)c1	3%	nt	?	-26	0%	nt
O=C(/C=C/c1ccco1)OCC(=O)N1CCCCC1	nt	-20%	12%	-25	38%	-12%
CC(=O)Nc1ccccc1N(CC(O)Cn1c2ccccc2c2ccccc21)S(=O)(=O)c1ccc(C)cc1 (stereo not given)	-4%	-22%	11µM*	-11	0%	?
CCc1ccc(OCCSc2nc3ccccc3n2CCC(=O)O)cc1	-6%	nt	16%	5	-5%	nt
Cc1cc2nc(C3CCCN(C(=O)NCc4ccccc4)C3)[nH]c2cc1C (stereo not given)	-18%	-28%	-23%	119	34%	-16%
CC1CCN(C(=O)/C(=C\c2cccs2)NC(=O)c2ccccc2)CC1	4µM*	-19%	7%	18	16%	-2%
NS(=O)(=O)c1ccc(Nc2nc(-c3ccc(O)cc3O)cs2)cc1	4%	i	-22%	-91*	?	-15%
Cc1nn(-c2ccccc2)c(NC(=O)c2ccccc2)c1Br	2%	-9%	-6%	?	-10%	14%
O=c1c(S(=O)(=O)c2ccccc2)cn(Cc2cccc(F)c2)c2cc(N3CCOCC3)c(F)cc12	0%	-9%	nt	-71*	-15%	-20%
c1ccc(CNc2nnnn2-c2ccccc2)cc1	0%	nt	-1%	-72*	20%	nt
Cc1ccccc1N/C(=C(/C(Cl)=C(Cl)Cl)[N+](=O)[O-])n1nnc2ccccc21	14µM*	-5%	?	30	26%	-7%
COC(=O)[C@H](CC(C)C)NS(=O)(=O)NC(=O)OC(C)(C)C	nt	-16%	nt	nt	nt	-10%
CCC(C(=O)NCc1ccco1)N(C(=O)CNS(=O)(=O)c1ccccc1)c1ccc(F)cc1 (stereo not given)	6%	-5%	6%	54	1%	-2%
CN(c1ccccc1)S(=O)(=O)c1cccc(NC(=O)C2=NN(c3ccccc3)C(=O)CC2)c1	nt	nt	16µM*	-17	?	nt
O=C(Nc1ccccc1)c1cc(C2CCCCN2C(=O)CCCc2ccccc2)on1 (stereo not given)	nt	i	nt	14	-21%	?
O=C(NC(=S)Nc1ccc(Cl)c(C(=O)O)c1)c1ccc(OCc2ccccc2)cc1	-24%	nt	3%	-11	-3%	nt
COCc1c(C(=O)N2CCN(C3CCCC3)CC2)cnn1-c1nccc(-c2cc(C)sc2C)n1	nt	-12%	nt	nt	-1%	-10%
CCN(CC)S(=O)(=O)c1cc(NC(=O)C(C)N2CC=C(c3ccccc3)CC2)ccc1C (stereo not given)	-15%	?	11µM*	-30	?	-29%
